CYP2C19 act: cytochrome P450 2C19 (human) activation | P33261 | recombinant CYP2C19, luciferin-H EGE luminescence; stronger effect = higher value; 0 = fully inhibited enzyme, 1 = untreated enzyme | activation factor at 5 µM | 96,000 tested, under 10 active | AID 1025;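 active means activation factor of at least 2 at 5 µM in the primary screen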
CYP2C9 inh: inhibitors of human CYP2C9; AID 777; CYP2C9 Supersomes, luciferin-H conversion, luminescence; hit rate 20% among 96,000; inhibition, % at 5 µM;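 active means blocking of liver enzyme CYP2C9 beyond about 50% at 5 µM, limit read from the data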
Target sequence (P11712 whole entry, looked up): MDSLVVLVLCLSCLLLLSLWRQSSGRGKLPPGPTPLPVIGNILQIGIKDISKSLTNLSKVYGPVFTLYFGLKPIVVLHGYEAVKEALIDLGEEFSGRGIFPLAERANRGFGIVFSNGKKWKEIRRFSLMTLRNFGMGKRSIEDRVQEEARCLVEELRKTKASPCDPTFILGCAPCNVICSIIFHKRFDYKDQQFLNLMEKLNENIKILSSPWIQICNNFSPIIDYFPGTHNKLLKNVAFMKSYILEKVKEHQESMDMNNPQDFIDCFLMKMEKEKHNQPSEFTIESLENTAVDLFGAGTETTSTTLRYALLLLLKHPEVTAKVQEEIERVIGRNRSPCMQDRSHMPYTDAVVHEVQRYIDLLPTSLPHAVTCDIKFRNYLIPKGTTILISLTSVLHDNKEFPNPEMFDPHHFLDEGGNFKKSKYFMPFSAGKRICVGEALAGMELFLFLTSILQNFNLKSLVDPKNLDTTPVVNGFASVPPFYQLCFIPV
CYP2C9 activ: CYP2C9 (human) activation. P11712. activation factor at 5 µM. hit rate 1.4% among 96,000. recombinant CYP2C9, luciferin-H conversion, luminescence; stronger effect = higher value; factor 1 = untreated enzyme, 0 = blocked;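 active means activation factor of 2 or more for CYP2C9 at a 5 µM dose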
MRP reversal: reverses drug resistance mediated by MRP | H69AR cells + 2 uM doxorubicin, CellTiter-Glo, 72 h | differential viability (reversal), % at 10 µM | hit rate 0.04% among 85,000 | AID 602;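 active means viability drop by adding the cancer drug above about 55%, with treated viability meeting a 40% cutoff, limit read from the data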;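 further: larger differential means the compound sensitizes cells more to doxorubicin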
MRP-1 activ: activators of MRP-1. H69AR cells + doxorubicin, viability rescue, CellTiter-Glo. viability increase, % at 10 µM. hit rate 0.61% among 140,000;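 active means viability gain under doxorubicin at or above a set limit, the compound median plus 3 SD, cut at about 4.7% in these data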;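 further: MRP-1 overexpressing cells given doxorubicin 25 µM after compound pretreatment; 18-22 h compound pretreatment then 72 h with doxorubicin before readout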
CYP2C19 inh: blocks human cytochrome P450 2C19 | AID 778 | hit rate 21% among 96,000 | inhibition, % at 5 µM | CYP2C19 Supersomes, luciferin-H EGE luminescence, 30 min | P33261;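 active means CYP2C19 inhibition above a set limit at 5 µM in the primary screen, cut at about 50% in these data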
Large screens that a line does not name were inactive. Shown are actives, neighbours in structure and some others; about 21% of the full set was active somewhere.

O=C(CN1CCN(CCC(=O)Nc2ccccc2F)CC1)Nc1ccc(F)cc1	CYP2C9 inh 64
CCOC(=O)c1sc(NC(=S)NC(=O)C23CC4CC(CC(C4)C2)C3)cc1C	none (no result: CYP2C19 act, CYP2C9 inh, CYP2C9 activ, MRP reversal, CYP2C19 inh)
COc1ccccc1N1CCN(C2CCN(C(=O)COc3cccc(C)c3)CC2)CC1	none (no result: CYP2C19 act, CYP2C9 inh, CYP2C9 activ, MRP reversal, CYP2C19 inh)
COc1ccc(C(=O)NCCSCc2ccc(C)cc2)cc1	CYP2C9 inh 53.3, CYP2C19 inh 55.2 (no result: MRP reversal)
COc1ccc(NC(=O)CNS(=O)(=O)c2cccs2)cc1	CYP2C19 inh 53
CC(C)C(=O)NNC(=O)CSc1nc(C2CCCCC2)nc2ccccc12	none (no result: CYP2C19 act, CYP2C9 inh, CYP2C9 activ, MRP reversal, CYP2C19 inh)
CN1CCN(C2=C(Cl)C(=O)N(C3CCCCC3)C2=O)CC1	CYP2C19 inh 94
Cc1sc(NC(=O)C(C)C)c(C(=O)Nc2ccccc2)c1C	none (no result: MRP reversal)
Cc1cc(-c2ccco2)n(CC(=O)NCc2ccccc2)n1	CYP2C19 inh 75
CCn1cc(C(=O)Nc2cc3c(cc2NC(C)=O)OCCO3)c(=O)c2ccc(C)nc21	none (no result: CYP2C19 act, CYP2C9 inh, CYP2C9 activ, MRP-1 activ, CYP2C19 inh)
CCOc1cc(C(=O)Nc2ccccc2F)cc(Br)c1OCC	none (no result: CYP2C19 act, CYP2C9 inh, CYP2C9 activ, MRP reversal, CYP2C19 inh)
C=CCc1ccccc1OCC(O)CN1CCN(CCN2C(=O)c3cccc4cccc(c34)C2=O)CC1 (configuration not stated)	none (no result: CYP2C19 act, CYP2C9 inh, CYP2C9 activ, MRP reversal, CYP2C19 inh)
N#Cc1cn(CC(=O)NCc2cccnc2)c2ccccc12	CYP2C9 inh 63, CYP2C19 inh 80
O=C1C2=C(Nc3ccccc3SC2c2ccco2)c2ccccc21 (configuration not stated)	CYP2C9 inh 78
O=C(CN1C(=O)C2C3C=CC(C3)C2C1=O)N1CCc2ccccc2C1 (configuration not stated)	none
O=C(Nc1ccc2nc(-c3cccs3)[nH]c2c1)c1cccs1	CYP2C9 inh 80.9, CYP2C19 inh 57.1
CCC(C)n1c(-c2cccs2)nc2nc3ccccc3nc21 (configuration not stated)	CYP2C9 inh 60
CS(=O)(=O)N(CC(=O)Nc1ccc2c(c1)OCO2)c1ccc2c(c1)OCO2	none
CC(C)CNC1=CC(=O)CC(c2ccco2)C1 (configuration not stated)	CYP2C19 inh 55
O=C(c1cc(-c2ccncc2)nc2ccc(Cl)cc12)N1CCN(C(=O)C2CCCO2)CC1 (configuration not stated)	CYP2C9 inh 73.6
Clc1ccccc1-c1ccc(/C=N/n2cnnc2)o1	CYP2C19 inh 62
COc1ccc(CNC(=O)c2cnccn2)cc1	CYP2C19 inh 58
CCCCSc1nnc([C@H](CC(C)C)NC(=O)OC(C)(C)C)o1	CYP2C9 inh 55.7, CYP2C19 inh 61.7
CC(=O)c1c(C(C)=O)c(C)n(NC(=O)c2ccc(Cl)cc2)c1C	none
Cc1ccnn1CCSCC(=O)O	none
Cc1cc(/C=C(\C#N)C(=O)NC2CCCCCC2)c(C)n1C	none (no result: CYP2C19 act, CYP2C9 inh, CYP2C9 activ, MRP reversal, CYP2C19 inh)
CC1CCN(c2c(NCc3ccc(C(=O)N4c5ccccc5CC4C)cc3)c(=O)c2=O)CC1 (configuration not stated)	none (no result: CYP2C19 act, CYP2C9 inh, CYP2C9 activ, CYP2C19 inh)
Cc1nn2c(c1-c1ccc(Cl)cc1)N=C(c1ccco1)CC2c1ccccc1 (configuration not stated)	CYP2C9 inh 72.6
CCC(=O)Oc1ccc(C(=O)Nc2cccc(C(=O)c3ccccc3)c2)cc1	CYP2C9 inh 72.9, CYP2C19 inh 71.2 (no result: MRP reversal)
O=C(Nc1ccccc1N1CCOCC1)c1ccccc1NS(=O)(=O)c1ccc(F)cc1	CYP2C9 inh 78, CYP2C19 inh 58
Cc1ccnc(NC(=O)CCC2COc3ccccc3O2)c1 (configuration not stated)	CYP2C9 inh 54.8, CYP2C19 inh 81.9
CCOC(=O)CSc1nc2ccccc2c(=O)n1CC	none
FC(F)(F)c1cccc(N2CCN(c3nnnn3-c3ccccc3)CC2)c1	CYP2C9 inh 100.0, CYP2C19 inh 98.1
CCCOc1ccc(S(=O)(=O)NNC(=O)c2cc3ccccc3o2)cc1	none (no result: CYP2C19 act, CYP2C9 inh, CYP2C9 activ, MRP reversal, CYP2C19 inh)
CCOC(=O)c1c(-c2ccccc2)csc1NC(=O)c1ccc(S(=O)(=O)N2CCOCC2)cc1	none (no result: CYP2C19 act, CYP2C9 inh, CYP2C9 activ, MRP reversal, CYP2C19 inh)
O=C(Cc1cccs1)Nc1nc(-c2ccc(F)cc2F)cs1	CYP2C9 inh 56.2
Cc1c(Cl)cnc(NC(=O)CSc2nncs2)c1Cl	none (no result: CYP2C19 act, CYP2C9 inh, CYP2C9 activ, MRP reversal, CYP2C19 inh)
CN1CCN(C(=O)CN(Cc2ccc(Cl)cc2)S(C)(=O)=O)CC1	CYP2C19 inh 69.3
O=C(N/N=C/c1cccnc1)c1ccccc1[N+](=O)[O-]	none (no result: CYP2C19 act, CYP2C9 inh, CYP2C9 activ, MRP reversal, CYP2C19 inh)
CCOC(=O)/C(=N\Nc1ccc(Cl)cc1)Sc1nnc(-c2ccc(OC)cc2)n1C	none (no result: CYP2C19 act, CYP2C9 inh, CYP2C9 activ, MRP reversal, CYP2C19 inh)
CCn1c2ccccc2c2cc(C3C(C#N)=C(N)OC4=C3C(=O)CC(C)(C)C4)ccc21 (configuration not stated)	CYP2C9 inh 57 (no result: MRP-1 activ)
CC(C)(C)n1nc2c(c1NC(=O)c1cccc(C(F)(F)F)c1)CS(=O)C2 (configuration not stated)	none
C#CCOCCOCCOCCNc1nc(N2CCN(C(=O)Cn3cc(CCCN=C(N)N)nn3)CC2)nc(N2CCN(C(=O)Cn3cc(CCCN=C(N)N)nn3)CC2)n1	none (no result: CYP2C19 act, CYP2C9 inh, CYP2C9 activ, MRP reversal, CYP2C19 inh)
Cc1cc(S(=O)(=O)NCCN(C)C)c(C)s1	none
Cc1ccc(N2C(=O)C(Cc3ccc(O)cc3)NC2=S)cc1C (configuration not stated)	none (no result: CYP2C19 act, CYP2C9 inh, CYP2C9 activ, MRP reversal, CYP2C19 inh)
O=C(NC1CCCCC1)c1cccnc1C(=O)O	none
CCSc1ncc(C)cc1[N+](=O)[O-]	none (no result: CYP2C19 act, CYP2C9 inh, CYP2C9 activ, MRP reversal, CYP2C19 inh)
Cc1ccc(-n2c(C)nc3c(cnn3-c3ccc(C)c(C)c3)c2=O)cc1C	none
c1cnc2ccc(C(c3nnnn3C3CCCCC3)N3CCN4CCCC4C3)cc2c1 (configuration not stated)	CYP2C9 inh 69
COC(=O)c1c(NC(=O)c2ccco2)sc(C(=O)N2CCCC2)c1C	CYP2C9 inh 60.6
Cc1cc(C)cc(-n2nnc(C(=O)NCc3ccccc3Cl)c2N)c1	CYP2C9 activ 2.8
Fc1ccc(/C=N/n2c(-c3cccs3)n[nH]c2=S)cc1	none (no result: MRP reversal)
COc1ccccc1NS(=O)(=O)c1cccc(NC(=O)NC2CCCCC2)c1	none (no result: CYP2C19 act, CYP2C9 inh, CYP2C9 activ, MRP reversal, CYP2C19 inh)
COc1cccc(CN2C(=O)CCC2(C)C(=O)NC2CCCC2)c1 (configuration not stated)	none
CS/C(=N/S(=O)(=O)c1ccc(C)cc1)c1ccccc1	none (no result: CYP2C19 act, CYP2C9 inh, CYP2C9 activ, MRP reversal, CYP2C19 inh)
